D1 potentiator – Potentiators of Human D1 Dopamine Receptor: qHTS | AID 504651, 2011 | HEK293 TREx D1 cells, calcium flux, dopamine EC20 potentiation | 360,000 compounds, 0.036% hits | D(1A) dopamine receptor (Homo sapiens), P21728 | potentiation, % at 10 µM; in the data active = potentiation above about 30%
Target sequence (P21728 whole entry, looked up): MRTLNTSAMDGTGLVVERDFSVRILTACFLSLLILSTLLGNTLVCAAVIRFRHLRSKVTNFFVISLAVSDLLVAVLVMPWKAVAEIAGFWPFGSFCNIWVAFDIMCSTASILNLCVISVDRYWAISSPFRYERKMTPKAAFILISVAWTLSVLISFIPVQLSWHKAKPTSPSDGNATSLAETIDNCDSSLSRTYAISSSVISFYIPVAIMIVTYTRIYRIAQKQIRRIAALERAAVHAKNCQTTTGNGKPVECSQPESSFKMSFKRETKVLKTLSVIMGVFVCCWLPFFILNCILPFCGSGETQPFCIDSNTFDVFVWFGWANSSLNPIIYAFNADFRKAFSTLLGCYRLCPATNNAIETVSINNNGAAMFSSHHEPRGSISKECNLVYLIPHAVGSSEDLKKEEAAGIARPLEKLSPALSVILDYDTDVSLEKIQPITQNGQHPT
D1 agonist – Allosteric Agonists of the Human D1 Dopamine Receptor: qHTS. HEK293 T-REx D1 cells, calcium flux, agonist mode. activation, % at 2 µM. 360,000 compounds, 1% hits. AID 504660, 2011
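Inducible HEK293 T-REx D1 cells, force-coupled to calcium signalling, were plated at 4000 cells/well with tetracycline and held overnight at 30 C. After no-wash calcium dye loading, compound-evoked calcium rise over 180 s flagged agonists.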
TRHR PAM – qHTS for Small Molecule Agonists and Allosteric Enhancers of Human TRH Receptor: Primary Screen for Enhancers; Thyrotropin-releasing hormone receptor (Homo sapiens), P34981; TRHR cells, fluo-8 calcium fluorescence, EC20 TRH enhancement; enhancement, % at 2 µM; 360,000 compounds, 0.66% hits; AID 493056, 2011; in the data active = enhancement above about 30%
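TRHR-expressing cells loaded with fluo-8 calcium dye were read kinetically (ex 480/em 530) during compound addition, then stimulated with an EC20 of TRH (10 nM final). Enhancement of the Gq-mediated intracellular calcium response was scored.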
TRHR agonist – qHTS for Small Molecule Agonists and Allosteric Enhancers of Human TRH Receptor: Primary Screen for Agonists. activation, % at 2 µM. TRHR cells, calcium flux fluo-8, FDSS agonist mode. 360,000 compounds, 0.18% hits. Thyrotropin-releasing hormone receptor (Homo sapiens), P34981. AID 493084, 2011
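TRHR-expressing cells, plated overnight in medium with 10% serum, were loaded with fluo-8 calcium dye at room temperature. After a 10 s baseline, library compound was pin-added and calcium release was recorded kinetically (ex 480/em 530) as agonist response.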
D1 antagonist – Antagonist of Human D 1 Dopamine Receptor: qHTS | D(1A) dopamine receptor (Homo sapiens), P21728 | activity change, negative = inhibition, % at 10 µM | AID 504652, 2011 | HEK293 TREx D1 cells, calcium flux, dopamine EC80; stronger effect = lower value | 360,000 compounds, 3.2% hits; in the data active = activity change below about -30%
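Calcium flux readout: force-coupled, inducible Hek293 Trex D1 line, cells induced overnight at 30 C with tetracycline, dye-loaded 30–90 min at RT. Antagonism scored against EC80 dopamine challenge given 180 s after compound.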
Numbers stand for hits; – = inactive; · = not tested or not shown. The list is not random: actives were taken first. Their share in the collection is about 4.7%. Cut-off read from the data, not from the text of the source, unless noted: active = activation above about 30%; inactive = the rest.

SMILES | D1 potentiator | D1 agonist | TRHR PAM | TRHR agonist | D1 antagonist
CN1CCN(C(=O)c2ccc(Cl)cc2)CC1 | – | – | 33 | – | –
Cc1ccc(C(=O)N2CCN3C(=O)c4ccccc4C23c2ccccc2)cc1 (configuration not stated) | – | – | – | – | -38
CCn1c(-c2c(Cl)c(C)nn2C)n[nH]c1=S | – | 39 | – | – | –
Cc1ccn2c(c1)nc(=O)c1cc(S(=O)(=O)N3CCOCC3)ccc12 | – | – | – | – | –
CCn1c(/C=C/c2ccc(O)cc2)nc2ccccc2c1=O | – | – | – | – | –
CCOc1ccccc1CN1CCC(CO)(CCOc2ccccc2)CC1 | – | 30 | – | – | –
Cc1ccccc1C(=O)NC1CC2CCCC(C1)N2Cc1ccc(Cl)cc1 (configuration not stated) | – | – | – | – | -73.0
CC(=O)Nc1cccc(NC(=O)CSc2cn(CC(=O)N3CCCCCC3)c3ccccc23)c1 | – | – | – | – | –
COCCCN=C1NN=C(c2cc(C)n(-c3ccccc3)c2C)CS1 | – | – | – | – | –
O=C(NCC(c1ccco1)N1CCCC1)c1cc(S(=O)(=O)N2CCOCC2)ccc1Cl (configuration not stated) | · | – | – | – | –
Cc1ccc(C(=O)Nc2cc(-c3nc4ncccc4o3)ccc2C)c(C)c1 | – | – | – | – | –
Cc1nc2c(cnn2-c2ccccc2)c(=O)[nH]1 | – | – | – | – | -38
CN1CCN(C(=O)c2cc(Cl)ccc2NC(=O)c2ccc(Cl)cc2Cl)CC1 | – | – | – | – | -31
C=CCNC(=O)c1onc(CSc2ccc(F)cc2)c1C(=O)NCC=C | – | – | – | – | –
N#Cc1nc(-c2ccco2)oc1N1CCCC1 | – | – | – | – | –
Cc1ccc(C23CC4CC(CC(NC(=O)NCCN(C)C)(C4)C2)C3)cc1 | – | – | – | – | –
COc1ccc(CCNc2oc(-c3ccccc3OC)nc2C#N)cc1 | – | – | – | – | –
CC(C)(C)OC(=O)NCCc1nnc(SCc2ccccc2Cl)o1 | – | – | – | – | -30.4
O=C(N/N=C/c1cc(Br)cs1)C(O)c1ccccc1 (configuration not stated) | – | – | – | – | –
Cn1cc(C(=O)NCN2CCCCC2)c2ccccc21 | – | – | – | – | -40
COc1cc(/C=C2\C(=N)N3N=C(S(C)(=O)=O)SC3=NC2=O)ccc1OC(=O)c1cccs1 | – | – | – | – | –
COc1cc(C(=O)NNC(=O)c2n[nH]c3ccccc23)cc(OC)c1OC | – | – | – | – | –
Cc1ccc(C)c(N2CCN(CCCNC(=O)c3ccc4nc(N5CCCCC5)sc4c3)CC2)c1 | – | – | – | – | –
CC1CN(c2ccc([N+](=O)[O-])c(NCCOc3ccccc3)c2)CC(C)N1 (configuration not stated) | – | – | – | – | –
Cn1nc(C(F)(F)F)c(-c2cccc(C(F)(F)F)c2)c1NC(=O)c1ccco1 | – | – | – | – | –
O=C(c1cccc(S(=O)(=O)N2CCc3ccccc32)c1)N1CCc2ccccc2C1 | · | – | – | – | -82
N#Cc1cc(N)ccc1Sc1ccc(Cl)cc1 | – | – | – | – | -32
Cc1ccn2c(Nc3c(C)cccc3C)c(-c3ccc(Cl)s3)nc2c1 | – | 33.7 | – | – | –
CC1CCC2(CC1)SCC(=O)N2c1ccccc1 (configuration not stated) | – | – | – | – | –
O=C(COc1ccc(C(=S)N2CCOCC2)cc1Cl)Nc1ccccc1Cl | – | – | 33.7 | – | –
